Activity calls are given as the source filed them. The calls were made as follows: active = hit-call score of the fitted dose curve at least 0.9, where 1 is the maximum; inactive = score below 0.9.

The experiment is described as follows: ATG_PBREM_CIS: Attagene CIS-FACTORIAL HepG2 Assay for human Phenobarbital-responsive Enhancer Module (PBREM) (AID 2282955). The settings on record: HepG2 PBREM cis-reporter, Attagene multiplexed transcription; actives raise or lower the signal. On the procedure: ATG_CIS is a cell-based, multiplexed-readout assay that uses HepG2, a human liver cell line, with measurements taken at 24 hours after chemical dosing in a 24-well plate.ATG_PBREM_CIS is one of 52 assay component(s) measured or calculated from the ATG_CIS assay. It is designed to make measurements of mRNA induction, a form of inducible reporter, as detected with fluorescence intensity signals by Reverse transcription polymerase chain reaction (RT-PCR) and Capillary electrophoresis technology.Data from the assay component ATG_PBREM_CIS was analyzed into 1 assay endpoint. This assay endpoint, ATG_PBREM_CIS, was analyzed with bidirectional fitting relative to DMSO as the negative control and baseline of activity. Using a type of inducible reporter, measures of mRNA for gain or loss-of-signal activity can be used to understand the reporter gene at the transcription factor-level as they relate to the gene NR1I3. Furthermore, this assay endpoint can be referred to as a primary readout, because this assay has produced multiple assay endpoints where this one serves a reporter gene function. To generalize the intended target to other relatable targets, this assay endpoint is annotated to the nuclear receptor intended target family, where the subfamily is non-steroidal.
Human liver HepG2 cells are transiently transfected with multiple reporter transcription units (MRTUs) in 6-well plates using FuGene 6 reagent (Roche; 3 ml FuGene/1 mg DNA). The MRTU constructs are regulated by a cis-regulating element (promoter). […] A major difference between the CIS and TRANS system is that in CIS activities of endogenous TFs are measured, whereas the TRANS assay evaluates changes in activities of exogenous, chimeric NR-Gal4 proteins. […] At the end of 24 hour incubation, total RNA was isolated using TriZol reagent (Invitrogen). The isolated RNA is then reverse-transcribed using oligo(dT) primer and Mo-MLV reverse transcriptase (Invitrogen) with DNAse I (Ambion) treatment for 30 min. The one-tenth of the produced cDNA was amplified by PCR using Taq DNA polymerase (Invitrogen) and two reporter sequence-specific primers. The PCR products were fluorescently labeled by primer extension with 6-arboxyfluorescein (6-FAM) 5'-labeled reporter sequence-specific primer (2 min at 95 C, 20 s at 68 C and 10 min at 72 C) and these products were digested with 5U of HpaI (New England Biolabs) for 2h at 37 C. The fragments were purified using Qiaquick PCR columns (Qiagen), analyzed on an ABI 3130xL genetic analyzer (Applied Biosystems) with peak positions identified by using a set of X-rhodamine (ROX)-labeled MapMarker1000 molecular weight standards (BioVentures). The raw capillary electrophoresis data was processed using Attagraph software (Attagene).
With `CCCCOCN(C(=O)CCl)c1c(CC)cccc1CC`, the AC50 is 0.888 µM (active).
For the compound `Cc1c(COC(=O)[C@@H]2[C@H](/C=C(\Cl)C(F)(F)F)C2(C)C)cccc1-c1ccccc1`, the AC50 was 11.4 µM (active).
As for `CCSC(=O)N1CCCCCC1`, the outcome was inactive.
As to `CCOP(=O)(OCC)Oc1nc(Cl)c(Cl)cc1Cl`, the outcome was inactive.
With `CCOc1nc(F)cc2nc(S(=O)(=O)Nc3c(Cl)cccc3Cl)nn12`, the outcome was inactive.
On to `CC1(C)C(C(=O)OC(C#N)c2cccc(Oc3ccccc3)c2)C1(C)C` (stereo not given), for which the outcome was inactive.
With `COc1ccc(-c2ccccc2)cc1NNC(=O)OC(C)C`, the AC50 is 15.9 µM (active).
With `Nc1cnn(-c2ccccc2)c(=O)c1Cl`, the outcome was inactive.
Take `CCNP(=S)(OC)O/C(C)=C/C(=O)OC(C)C` (stereo not given): the AC50 is 14.7 µM (active).
For the compound `O=c1n(Cl)c(=O)n(Cl)c(=O)n1Cl`, the outcome was inactive.
Regarding `Cn1c(-c2ccccc2)cc(-c2ccccc2)[n+]1C`, the outcome was inactive.
On to `Clc1nc(Cl)nc(Nc2ccccc2Cl)n1`, for which the result was inactive.
The same measure, in the same setting: the same measure for `CC(C)Nc1nc(Cl)nc(NC(C)C)n1`: “inactive”.
Still for that read-out and setting: the same measure for `CCCC(=NOCC)C1=C(O)CC(CC(C)SCC)CC1=O` (stereo not given): “inactive”; for `CC(C)N1C(=O)N(c2ccccc2)CSC1=NC(C)(C)C`: “inactive”.
For `COc1cc(OC)nc(NC(=O)NS(=O)(=O)c2ncccc2OCC(F)(F)F)n1`, the result was inactive.
On the same count and under the same terms, next, `CNC(=O)Oc1cccc2ccccc12`: “inactive”.
Consider `CCOC(=O)C(C)OC(=O)c1cc(Oc2ccc(C(F)(F)F)cc2Cl)ccc1[N+](=O)[O-]` (stereo not given), for which the AC50 is 19.1 µM (active).
With `C=CCOC(=O)C(C)(C)OC(=O)c1cc(-n2c(=O)cc(C(F)(F)F)n(C)c2=O)ccc1Cl`, the outcome was inactive.
`COCc1cnc(C2=NC(C)(C(C)C)C(=O)N2)c(C(=O)O)c1` (stereo not given): the outcome was inactive.
As for `COC(=O)NS(=O)(=O)c1ccc(N)cc1`, the result was inactive.
For the compound `CC(C)=CC1C(C(=O)OCc2coc(Cc3ccccc3)c2)C1(C)C` (stereo not given), the AC50 is 14.6 µM (active).
For the compound `CC1(C)C(C=C(Cl)Cl)C1C(=O)OC(C#N)c1cccc(Oc2ccccc2)c1` (stereo not given), the AC50 is 13.1 µM (active).
In the case of `CN=C=S`, the result was inactive.
For the compound `COP(=S)(OC)Oc1ccc([N+](=O)[O-])c(C)c1`, the outcome was inactive.
As to `COC(=O)c1c(C(F)F)nc(C(F)(F)F)c(C2=NCCS2)c1CC(C)C`, the concentration at half-maximal activity (AC50) is 0.876 µM (active).
In the case of `CCN(CC)C(=O)C(C)Oc1cccc2ccccc12` (stereo not given), the AC50 is 0.949 µM (active).
For `COC(=O)NC(=S)Nc1ccccc1NC(=S)NC(=O)OC`, the AC50 was 21.3 µM (active).
On to `OC(c1ccc(Cl)cc1)(c1ccc(Cl)cc1)C(Cl)(Cl)Cl`, for which the result was inactive.
With `CC1(C)CCC(=Cc2ccc(Cl)cc2)C1(O)Cn1cncn1` (stereo not given), the outcome was inactive.
As for `O=P(O)(O)CCCl`, the outcome was inactive.
As for `CC(C)(C)C(=O)C(Oc1ccc(Cl)cc1)n1cncn1` (stereo not given), the AC50 is 19.5 µM (active).
For `CCN(CC)c1nc(C)cc(OP(=S)(OC)OC)n1`, the result was inactive.
Still for that read-out and setting: next, `Nc1c(Cl)c(F)nc(OCC(=O)O)c1Cl`: “inactive”.
Take `CC1(C)CON(Cc2ccccc2Cl)C1=O`: the result was inactive.
On to `CCOc1nc(C(Cl)(Cl)Cl)ns1`, for which the result was inactive.
Turning to `CNC(=O)N(C)c1nnc(C(C)(C)C)s1`, the result was inactive.
On to `O=C(O)c1c(Cl)ccc2cc(Cl)cnc12`, for which the result was inactive.
For the compound `CC(C)NC(=O)N1CC(=O)N(c2cc(Cl)cc(Cl)c2)C1=O`, the AC50 is 11.8 µM (active).
With `CS(=O)(=O)c1cc(C(F)(F)F)ccc1C(=O)c1cnoc1C1CC1`, the outcome was inactive.

Source of the values: PubChem BioAssay (EPA / NIEHS).
